# Data reported in the OligoGym collection.
# Assays:
# Assay in all cases: pooled miR-30 sensor sort-seq; sequence = guide strand
# Details in all cases: shRNA
# CTLA4 = molecular target: CTLA4
# CTNNAL1 = molecular target: CTNNAL1
# CTNNBL1 = molecular target: CTNNBL1
# CUZD1 = molecular target: CUZD1
# CWF19L2 = molecular target: CWF19L2
# CTSH = molecular target: CTSH
# CXCL1 = molecular target: CXCL1
# Further: reference of the scale not given here.
sequence,measurement,setting,value
TTTGCTCAAAGAAACAGCTGTG,sensor-assay potency score (higher = more potent),CTLA4,0.483
TTCTTTAGCATTTTGCTCAAAG,sensor-assay potency score (higher = more potent),CTLA4,-0.747
TTTCTTGATGTTATTATCTGTT,sensor-assay potency score (higher = more potent),CTNNAL1,-0.648
ATCTCTGTCAATAATCTGCAGC,sensor-assay potency score (higher = more potent),CTNNBL1,-0.982
TAAATCTGGGTTCCGTTGCCTA,sensor-assay potency score (higher = more potent),CTLA4,-0.995
TTTTCTTTAGCATTTTGCTCAA,sensor-assay potency score (higher = more potent),CTLA4,-0.539
TTTGTATTACATCATCTTCTGT,sensor-assay potency score (higher = more potent),CUZD1,-0.716
TTGCAGTATCTGTTGTAGCATA,sensor-assay potency score (higher = more potent),CWF19L2,-0.923
TTTGCTTATAATAACTCTCATC,sensor-assay potency score (higher = more potent),CUZD1,-0.82
TTCAGCAAAGCTCATGTCTGAA,sensor-assay potency score (higher = more potent),CTSH,-0.714
TAATCTTTCTTCACTGTTCTTG,sensor-assay potency score (higher = more potent),CWF19L2,0.0595
TTTGACTTTGTATTACATCATC,sensor-assay potency score (higher = more potent),CUZD1,-1.5
TCGATGATTTTCTTAACTATGG,sensor-assay potency score (higher = more potent),CXCL1,-1.57
TTAGACATCCATGACTTGAAGT,sensor-assay potency score (higher = more potent),CTSH,-0.899
TTACGGTGCTTAGACATCCATG,sensor-assay potency score (higher = more potent),CTSH,-1.04
ATGATTTTCTTAACTATGGGGG,sensor-assay potency score (higher = more potent),CXCL1,-0.365
TATCTTGTAATCTTTCTCCACT,sensor-assay potency score (higher = more potent),CUZD1,-0.514
TAATCCACCATCTTCTACCACT,sensor-assay potency score (higher = more potent),CWF19L2,-1.06
TTAGATTCTCTTCTACACGTTT,sensor-assay potency score (higher = more potent),CWF19L2,-0.587
TTGTTTCTCAGCTTGTTCCTTC,sensor-assay potency score (higher = more potent),CWF19L2,0.329
TGTTGTAGCATATCTATCCCTT,sensor-assay potency score (higher = more potent),CWF19L2,-0.316
TTGAAGTTTAGTTTTATCTTGT,sensor-assay potency score (higher = more potent),CUZD1,0.539
TGTGATGTTGGCTACATCCTTG,sensor-assay potency score (higher = more potent),CTSH,-0.0306
TTTCTTGACAATTTTGTGCTTT,sensor-assay potency score (higher = more potent),CWF19L2,0.803
TTCTGATTGTACCACATCCATT,sensor-assay potency score (higher = more potent),CUZD1,-1.82
AAATACAGGAACATAGTCGTTT,sensor-assay potency score (higher = more potent),CUZD1,0.0357
TTCTACTTTGTTTCTCAGCTTG,sensor-assay potency score (higher = more potent),CWF19L2,0.279
TTGTTGTACAGGATATACTCGA,sensor-assay potency score (higher = more potent),CTSH,0.136
TTTACTAAGTCTGATTCTCTAC,sensor-assay potency score (higher = more potent),CWF19L2,-0.315
TAAATTAACTGAACAATTCGGA,sensor-assay potency score (higher = more potent),CWF19L2,0.661
